Measurements reported in PubChem BioAssay.
Unmarked numbers belong to inactive results. Active and inactive are the calls of the source.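 How the source made its calls, unless noted: active means mean inhibition above 46.68%, the untreated control wells mean plus 3 SD; inactive means the rest.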

Experiments:
[1] = biological target: Nuclear receptor coactivator 1 (Homo sapiens) (UniProt Q15788); experiment: NCOA1 GAL4-fusion reporter inhibition – cell-based, luminescence, quadruplicate, confirmation (AID 588820); conditions: HEK293 GAL4-SRC1 luciferase reporter, at 3.6 µM, hits give high values;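 further: 0% = DMSO wells and 100% = gossypol 36 µM treated wells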
Chain of Nuclear receptor coactivator 1 (Homo sapiens) (Q15788 whole entry, looked up, the tested form may be a part): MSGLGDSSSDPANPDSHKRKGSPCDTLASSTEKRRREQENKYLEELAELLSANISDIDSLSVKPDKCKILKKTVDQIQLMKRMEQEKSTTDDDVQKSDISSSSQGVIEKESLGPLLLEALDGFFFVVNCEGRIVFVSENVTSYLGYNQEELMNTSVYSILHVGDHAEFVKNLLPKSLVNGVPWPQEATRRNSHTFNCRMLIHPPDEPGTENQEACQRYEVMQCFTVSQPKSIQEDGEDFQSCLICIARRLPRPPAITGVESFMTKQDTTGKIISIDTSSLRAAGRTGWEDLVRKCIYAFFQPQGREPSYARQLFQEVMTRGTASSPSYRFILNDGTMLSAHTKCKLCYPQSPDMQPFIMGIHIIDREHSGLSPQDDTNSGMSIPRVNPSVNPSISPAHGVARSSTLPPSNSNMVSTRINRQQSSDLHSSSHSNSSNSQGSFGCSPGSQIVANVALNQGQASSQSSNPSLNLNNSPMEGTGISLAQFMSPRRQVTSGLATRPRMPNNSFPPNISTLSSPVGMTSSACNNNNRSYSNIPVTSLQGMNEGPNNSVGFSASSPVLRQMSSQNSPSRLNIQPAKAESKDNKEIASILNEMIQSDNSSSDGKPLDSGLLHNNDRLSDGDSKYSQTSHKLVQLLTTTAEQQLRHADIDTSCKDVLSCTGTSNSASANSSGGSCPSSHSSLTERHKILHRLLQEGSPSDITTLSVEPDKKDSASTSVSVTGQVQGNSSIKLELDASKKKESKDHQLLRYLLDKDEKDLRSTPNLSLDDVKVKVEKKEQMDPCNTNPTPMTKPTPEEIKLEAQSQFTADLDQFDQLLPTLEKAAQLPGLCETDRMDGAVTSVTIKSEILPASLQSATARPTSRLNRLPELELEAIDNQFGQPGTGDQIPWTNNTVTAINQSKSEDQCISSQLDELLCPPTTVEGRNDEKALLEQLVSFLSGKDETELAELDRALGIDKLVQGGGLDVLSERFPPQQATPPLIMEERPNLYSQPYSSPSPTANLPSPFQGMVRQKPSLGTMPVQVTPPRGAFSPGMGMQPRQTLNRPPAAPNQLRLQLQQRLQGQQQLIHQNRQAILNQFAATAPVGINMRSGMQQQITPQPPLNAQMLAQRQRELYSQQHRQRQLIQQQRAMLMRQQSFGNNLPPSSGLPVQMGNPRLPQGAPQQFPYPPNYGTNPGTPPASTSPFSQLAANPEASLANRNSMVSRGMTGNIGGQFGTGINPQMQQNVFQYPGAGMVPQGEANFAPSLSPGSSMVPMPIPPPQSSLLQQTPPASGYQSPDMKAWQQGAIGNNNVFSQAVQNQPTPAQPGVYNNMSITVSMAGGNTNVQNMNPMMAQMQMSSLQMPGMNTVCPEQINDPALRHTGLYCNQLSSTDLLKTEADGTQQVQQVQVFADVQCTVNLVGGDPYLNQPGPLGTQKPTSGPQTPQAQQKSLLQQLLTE

[2] = repression of VP16-driven luciferase reporter – cell-based, luminescence, high throughput, counter-screen for SRC1 inhibitor project (AID 588824; in the data active means inhibition above about 25%); conditions: cell-based VP16 transactivation luciferase luminescence; at 3.6 µM; hits give high values

SMILES	inhibition [1] [%]	inhibition [2]
COc1cccc(NC(=O)CN(C)CC(=O)Nc2ccc(C)c([N+](=O)[O-])c2)c1	28	27.2% (active)
Cc1cc(CSc2ccccc2)ccc1NC(=O)c1ccc(CN2CCOCC2)cc1	-33.7	33.4% (active)
CN(C)C(=O)c1ccc(-c2n[nH]c(=O)c3ccccc23)cc1	34.3	18.3%
CCc1nc(Nc2ccncc2)c2oc3ccccc3c2n1	12.3	12%
Cc1cccc(NC(=O)CSc2nnc(NC(=O)C3CC3)s2)c1C	-3.25	6.7%
CC(=C\c1ccccc1)/C=C1/SC(=S)N(CCC(=O)O)C1=O	-20.4	-5.15%
Cc1ccc(-n2c(C)nn(CC3CC3)c2=O)cc1	2.58	-3.08%
CCN(CC)S(=O)(=O)c1cc(NC(=O)C2CCN(c3ncnc4sc(C)c(C)c34)CC2)ccc1Cl	3.49	34.4% (active)
COc1cc(C(=O)OCC(=O)NC(N)=O)cc(CN2C(=O)c3ccccc3C2=O)c1OC	-10.9	-8.55%
CC(NC(=O)COC(=O)c1cccs1)c1ccccc1 (stereo not drawn)	15.5	13.6%
NC(=O)c1nsc(C(=O)N(c2ccccc2F)C(C(=O)NCc2ccccc2)c2ccc(O)cc2)c1N (stereo not drawn)	-15.1	2.13%
COc1ccccc1NC(=O)CN(c1ccccc1)S(=O)(=O)c1ccccc1	-16.7	-7.82%
COc1ccc(-c2[nH]ncc2CN(C)Cc2nonc2C)c(OC)c1	-25	-13.1%
COc1ccc(-n2c(NNC(C)=O)nc3sc4c(c3c2=O)CCCC4)cc1	23.4	31.6% (active)
CCN(CC)S(=O)(=O)c1cccc(C(=O)OCC(=O)Nc2ccc3c(c2)c2ccccc2n3CC)c1	-11.9	24.3%
Cc1ccc(S(=O)(=O)N2CCN(C(=O)c3ccc(S(=O)(=O)N4CCCC4)cc3)CC2)cc1	1.07	9%
COc1ccc(-c2nnc(NC(=O)CSc3ccccc3)s2)cc1OC	1.2	-8.89%

SMILES	inhibition [1] [%]	inhibition [2]
O=C(CSc1ccccc1)Nc1nnc(-c2ccco2)o1	1.78	-4.61%
CSc1ccc(CN2CCN(C(=O)CC(C)C)CC2)cc1	-3.21	-2.54%
COc1ccc(CN(C(=O)CSc2nnc(-c3c[nH]c4ccccc34)o2)c2ccc(F)cc2)cc1OC	-67.5	-22.2%
COc1ccccc1NC(=O)c1cc(S(=O)(=O)NC2CCCC2)ccc1F	3.42	5.69%
O=C(NC1CCCC1)C(c1ccccc1)N(Cc1ccco1)C(=O)Cc1cccs1 (stereo not drawn)	17.7	31.5% (active)
O=C(COc1ccc(S(=O)(=O)Nc2ccccc2)cc1)NCc1ccncc1	-7.07	2.08%
O=C(CN1C(=O)COc2ccccc21)Nc1ccccc1F	-26	1.99%
Cc1cc(-c2ccc(F)cc2)n2ncc(-c3ccccc3)c2n1	-87.3	-34.6%
Cc1ccc(S(=O)(=O)N(C)c2ccc(C(=O)Nc3ccccc3C(=O)N3CCOCC3)cc2)cc1	-10.1	-3.41%
CC(C)(C)c1ccc(-c2cc(-c3ccccc3O)[nH]n2)cc1	-42.5	-28.4%
COc1cc(OC)cc(C(=O)NNC(=O)c2ccccn2)c1	10.7	2.65%
O=C(N[C@H]1c2ccccc2C[C@H]1O)[C@H]1O[C@@H](n2ccc(=O)[nH]c2=O)[C@H](O)[C@@H]1O	-26.1	-8.81%
COc1cccc(/C=N/NC(=O)CSc2ccccc2C)c1O	-0.52	6.05%
Cn1ccnc1SCC(=O)NC1(C#N)CCCCC1	-19.4	-3.8%
O=C(NC(=S)NCC1CCCO1)c1ccccc1[N+](=O)[O-] (stereo not drawn)	-12.7	-12%
COc1ccc(C[C@H]2COC(=O)[C@@H]2Cc2ccc(OC3OC(CO)C(O)C(O)C3O)c(OC)c2)cc1OC (stereo partly drawn)	9.39	31% (active)
COc1cccc(C(C(=O)NC2CCCC2)N(C(=O)c2ccco2)c2ccc(C(C)=O)cc2)c1OC (stereo not drawn)	-0.53	-9.34%
